# Source: the supplement of paper PMC13380429
# Test system: Vero E6 infected with SARS-CoV-2
# Assay: SARS-CoV-2 infection rate relative to infected DMSO; higher = more infection, active = 60 or less
# Conditions: 24 h
row,SMILES,SARS-CoV-2 infection rate
1,c1ccc2nc(N3CCNCC3)ccc2c1 [quipazine] (10 µM),104% (inactive)
2,CCCCCCNC(=O)n1cc(F)c(=O)[nH]c1=O [Carmofur] (0.833333 µM),106% (inactive)
3,CCNC(=O)Nc1ccc(-c2nc3c(c(N4CCOC[C@@H]4C)n2)CCN(C2COC2)C3)cc1 (0.833333 µM),103% (inactive)
4,Cc1cc(CN2CCN(c3c(Br)cnc4nc(-c5ccc(N6CCN(C)CC6)cc5)[nH]c34)CC2)no1 (10 µM),116% (inactive)
5,O=C(Cc1ccc(Cl)c(Cl)c1)N1CCCC[C@@H]1CN1CCCC1 (10 µM),91.5% (inactive)
6,CCN(CCO)CCCOc1ccc2c(Nc3cc(CC(=O)Nc4cccc(F)c4)[nH]n3)ncnc2c1 [barasertib-HQPA] (10 µM),112% (inactive)
7,"CCCC(O)C(CC)CO (centres undefined) [2-ethyl-1,3-hexanediol] (0.833333 µM)",116% (inactive)
8,CCN1C(=O)CNc2ncc(-c3ccc(-c4nc[nH]n4)nc3C)nc21 (10 µM),96.5% (inactive)
9,COc1ccc(Cl)c(Nc2nc3ccccc3nc2NS(=O)(=O)c2cccc(NC(=O)C(C)(C)N)c2)c1 [pilaralisib] (10 µM),103% (inactive)
10,NNC(=O)c1ccncc1 [isoniazid] (10 µM),111% (inactive)
11,CCOc1ccc(-c2nc(-c3cccc4c3CCC4NCCO)no2)cc1OCC (centres undefined) (10 µM),12% (active)
12,CC(C)c1cc(-c2n[nH]c(=O)n2-c2ccc3c(ccn3C)c2)c(O)cc1O [ganetespib] (0.833333 µM),111% (inactive)
13,CO[C@@]1(NC(=O)CSC[C@@H](N)C(=O)O)C(=O)N2C(C(=O)O)=C(CSc3nnnn3C)CS[C@@H]21 [cefminox] (10 µM),115% (inactive)
14,COc1ncc(-c2ccc3nccc(-c4ccnnc4)c3c2)cc1NS(=O)(=O)c1ccc(F)cc1F (0.833333 µM),110% (inactive)
15,CC1(C)CNc2cc(NC(=O)c3cccnc3NCc3ccncc3)ccc21 [motesanib] (10 µM),108% (inactive)
16,c1ccc2c(c1)CCCC2C1=NCCN1 (centres undefined) [tetrahydrozoline] (0.833333 µM),103% (inactive)
17,NCCCC[C@H](NC(=O)[C@@H]1CCCN1C(=O)[C@@H]1CSSC[C@H](N)C(=O)N[C@@H](Cc2ccc(O)cc2)C(=O)N[C@@H](Cc2ccccc2)C(=O)N[C@@H](CCC(N)=O)C(=O)N[C@@H](CC(N)=O)C(=O)N1)C(=O)NCC(N)=O [lypressin] (10 µM),91% (inactive)
18,O=C(NC1CCOCC1)c1ccc(-c2cc(-c3c[nH]nc3-c3ccccn3)ccn2)cc1 (10 µM),114% (inactive)
19,O=C(O)CCc1ccc(NCc2cccc(Oc3ccccc3)c2)cc1 (10 µM),116% (inactive)
20,Cc1nn(C)c2nc(NNC(=O)Nc3cc(Cl)nc(Cl)c3)cc(C(C)C)c12 (10 µM),108% (inactive)
21,CC(=O)OCC1=C(C(=O)O)N2C(=O)[C@@H](NC(=O)CSc3ccncc3)[C@H]2SC1 [cephapirin] (10 µM),93.5% (inactive)
22,C=C(C)[C@@H]1CC[C@]2(C(=O)O)CC[C@]3(C)[C@H](CC[C@@H]4[C@@]5(C)CC[C@H](O)C(C)(C)[C@@H]5CC[C@]43C)[C@@H]12 [betulinic-acid] (10 µM),108% (inactive)
23,O=C(O)CCc1c(C(=O)O)[nH]c2cc(Cl)cc(Cl)c12 (10 µM),104% (inactive)
24,CC(=O)OC[C@H]1O[C@@H]([S-])[C@H](OC(C)=O)[C@@H](OC(C)=O)[C@@H]1OC(C)=O.CCP(CC)CC.[Au+] [auranofin] (0.833333 µM),79% (inactive)
25,CC1CCC(NC(=O)N(CCCl)N=O)CC1 (centres undefined) [semustine] (10 µM),116% (inactive)
26,Oc1cc2c(cc1O)CN(C(=S)NCCc1ccc(Cl)cc1)CCC2 [capsazepine] (10 µM),92.5% (inactive)
27,C[C@]12C[C@H](O)[C@H]3[C@@H](CCC4=CC(=O)CC[C@@]43C)[C@@H]1CC[C@@H]2C(=O)CO [corticosterone] (10 µM),110% (inactive)
28,Cc1ncc([N+](=O)[O-])n1CC(O)CN1CCOCC1 (centres undefined) [morinidazole] (10 µM),111% (inactive)
29,CCC[C@H](N[C@@H](C)C(=O)N1[C@H](C(=O)O)C[C@@H]2CCCC[C@@H]21)C(=O)O [perindoprilat] (10 µM),104% (inactive)
